Experimental data taken from the supplement of paper PMC11732987, “Enantioselective OTUD7B fragment discovery through chemoproteomics screening and high-throughput optimisation” (Communications Chemistry, 2025).

How the values were obtained:
Assay in all cases: log2 ratio of Biotin-Ahx-Ub-VS probe labelling (fragment/DMSO); higher = less target engagement (more negative = stronger competition), active = hit call of the paper (q ≤ 0.05, log2 ratio ≤ -1)
Details in all cases: compound concentration: 200 uM; treatment time: 3 h
USP19 = target: T1, USP19 (UniProt O94966)
T1 sequence (whole entry): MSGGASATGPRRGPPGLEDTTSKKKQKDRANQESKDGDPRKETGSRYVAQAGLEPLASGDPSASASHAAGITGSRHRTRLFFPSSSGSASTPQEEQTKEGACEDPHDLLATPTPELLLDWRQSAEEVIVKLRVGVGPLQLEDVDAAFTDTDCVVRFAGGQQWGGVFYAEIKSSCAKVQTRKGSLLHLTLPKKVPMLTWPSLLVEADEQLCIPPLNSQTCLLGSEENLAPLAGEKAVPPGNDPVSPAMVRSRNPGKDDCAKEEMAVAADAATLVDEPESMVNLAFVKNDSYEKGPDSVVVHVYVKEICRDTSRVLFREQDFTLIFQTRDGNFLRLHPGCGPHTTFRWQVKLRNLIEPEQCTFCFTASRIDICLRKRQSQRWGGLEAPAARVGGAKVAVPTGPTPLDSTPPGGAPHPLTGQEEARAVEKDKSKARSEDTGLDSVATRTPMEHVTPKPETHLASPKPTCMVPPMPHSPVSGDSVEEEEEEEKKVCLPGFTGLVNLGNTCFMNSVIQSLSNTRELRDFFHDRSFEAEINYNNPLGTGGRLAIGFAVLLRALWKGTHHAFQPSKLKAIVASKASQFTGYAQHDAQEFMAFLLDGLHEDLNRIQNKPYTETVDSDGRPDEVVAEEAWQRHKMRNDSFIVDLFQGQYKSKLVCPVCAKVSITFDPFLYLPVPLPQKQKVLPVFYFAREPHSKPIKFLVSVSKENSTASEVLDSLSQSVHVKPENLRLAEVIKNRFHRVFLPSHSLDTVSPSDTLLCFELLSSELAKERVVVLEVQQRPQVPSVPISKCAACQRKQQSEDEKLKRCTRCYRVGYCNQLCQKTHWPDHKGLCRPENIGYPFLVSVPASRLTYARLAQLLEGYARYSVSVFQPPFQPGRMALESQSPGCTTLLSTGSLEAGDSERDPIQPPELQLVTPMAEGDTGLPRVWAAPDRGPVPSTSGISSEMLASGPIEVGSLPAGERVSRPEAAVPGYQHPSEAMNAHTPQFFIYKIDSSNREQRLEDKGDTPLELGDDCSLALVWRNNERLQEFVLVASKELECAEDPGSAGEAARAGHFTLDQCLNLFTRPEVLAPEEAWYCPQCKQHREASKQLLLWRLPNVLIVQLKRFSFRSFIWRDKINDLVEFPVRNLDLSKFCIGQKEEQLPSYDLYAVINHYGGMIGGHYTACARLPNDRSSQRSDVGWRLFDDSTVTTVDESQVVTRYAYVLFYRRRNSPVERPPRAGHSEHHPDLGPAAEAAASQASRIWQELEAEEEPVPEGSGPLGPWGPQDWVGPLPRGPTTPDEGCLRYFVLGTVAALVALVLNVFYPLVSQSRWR
Summary of the method: (§1)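 The table lists average log2 ratios of fragment over vehicle, from an unpaired t-test on global-median-normalised Spectronaut label-free quantities. Proteins with ≥2 unique peptides were used. Samples were HEK293T lysate (495 µg) treated in triplicate with fragment at 200 µM or vehicle for 3 h, then with Biotin-Ahx-Ub-VS (0.5 µM final) for 1 h, with labelled DUBs NeutrAvidin-enriched and run by diaPASEF LC-MS/MS.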

USP22 = target: T2, USP22 (UniProt Q9UPT9)
T2 sequence (whole entry): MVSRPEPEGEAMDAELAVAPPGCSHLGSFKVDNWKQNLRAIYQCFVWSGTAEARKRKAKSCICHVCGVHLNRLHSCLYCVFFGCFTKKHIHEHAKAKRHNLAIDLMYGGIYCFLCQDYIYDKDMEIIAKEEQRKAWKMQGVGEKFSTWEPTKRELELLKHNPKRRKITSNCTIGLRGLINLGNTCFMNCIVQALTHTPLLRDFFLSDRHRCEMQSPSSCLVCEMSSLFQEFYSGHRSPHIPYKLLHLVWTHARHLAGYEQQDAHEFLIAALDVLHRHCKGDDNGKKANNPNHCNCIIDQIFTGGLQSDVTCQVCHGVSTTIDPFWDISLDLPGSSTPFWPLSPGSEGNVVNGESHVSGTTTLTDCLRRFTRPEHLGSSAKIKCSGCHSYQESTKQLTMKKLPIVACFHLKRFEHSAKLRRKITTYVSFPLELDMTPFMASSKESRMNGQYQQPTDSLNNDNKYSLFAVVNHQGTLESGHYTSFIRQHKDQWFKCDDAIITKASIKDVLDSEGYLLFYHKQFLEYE
Summary of the method: as §1

USP24 = USP24 (UniProt Q9UPU5)
Chain of USP24 (Q9UPU5 whole entry): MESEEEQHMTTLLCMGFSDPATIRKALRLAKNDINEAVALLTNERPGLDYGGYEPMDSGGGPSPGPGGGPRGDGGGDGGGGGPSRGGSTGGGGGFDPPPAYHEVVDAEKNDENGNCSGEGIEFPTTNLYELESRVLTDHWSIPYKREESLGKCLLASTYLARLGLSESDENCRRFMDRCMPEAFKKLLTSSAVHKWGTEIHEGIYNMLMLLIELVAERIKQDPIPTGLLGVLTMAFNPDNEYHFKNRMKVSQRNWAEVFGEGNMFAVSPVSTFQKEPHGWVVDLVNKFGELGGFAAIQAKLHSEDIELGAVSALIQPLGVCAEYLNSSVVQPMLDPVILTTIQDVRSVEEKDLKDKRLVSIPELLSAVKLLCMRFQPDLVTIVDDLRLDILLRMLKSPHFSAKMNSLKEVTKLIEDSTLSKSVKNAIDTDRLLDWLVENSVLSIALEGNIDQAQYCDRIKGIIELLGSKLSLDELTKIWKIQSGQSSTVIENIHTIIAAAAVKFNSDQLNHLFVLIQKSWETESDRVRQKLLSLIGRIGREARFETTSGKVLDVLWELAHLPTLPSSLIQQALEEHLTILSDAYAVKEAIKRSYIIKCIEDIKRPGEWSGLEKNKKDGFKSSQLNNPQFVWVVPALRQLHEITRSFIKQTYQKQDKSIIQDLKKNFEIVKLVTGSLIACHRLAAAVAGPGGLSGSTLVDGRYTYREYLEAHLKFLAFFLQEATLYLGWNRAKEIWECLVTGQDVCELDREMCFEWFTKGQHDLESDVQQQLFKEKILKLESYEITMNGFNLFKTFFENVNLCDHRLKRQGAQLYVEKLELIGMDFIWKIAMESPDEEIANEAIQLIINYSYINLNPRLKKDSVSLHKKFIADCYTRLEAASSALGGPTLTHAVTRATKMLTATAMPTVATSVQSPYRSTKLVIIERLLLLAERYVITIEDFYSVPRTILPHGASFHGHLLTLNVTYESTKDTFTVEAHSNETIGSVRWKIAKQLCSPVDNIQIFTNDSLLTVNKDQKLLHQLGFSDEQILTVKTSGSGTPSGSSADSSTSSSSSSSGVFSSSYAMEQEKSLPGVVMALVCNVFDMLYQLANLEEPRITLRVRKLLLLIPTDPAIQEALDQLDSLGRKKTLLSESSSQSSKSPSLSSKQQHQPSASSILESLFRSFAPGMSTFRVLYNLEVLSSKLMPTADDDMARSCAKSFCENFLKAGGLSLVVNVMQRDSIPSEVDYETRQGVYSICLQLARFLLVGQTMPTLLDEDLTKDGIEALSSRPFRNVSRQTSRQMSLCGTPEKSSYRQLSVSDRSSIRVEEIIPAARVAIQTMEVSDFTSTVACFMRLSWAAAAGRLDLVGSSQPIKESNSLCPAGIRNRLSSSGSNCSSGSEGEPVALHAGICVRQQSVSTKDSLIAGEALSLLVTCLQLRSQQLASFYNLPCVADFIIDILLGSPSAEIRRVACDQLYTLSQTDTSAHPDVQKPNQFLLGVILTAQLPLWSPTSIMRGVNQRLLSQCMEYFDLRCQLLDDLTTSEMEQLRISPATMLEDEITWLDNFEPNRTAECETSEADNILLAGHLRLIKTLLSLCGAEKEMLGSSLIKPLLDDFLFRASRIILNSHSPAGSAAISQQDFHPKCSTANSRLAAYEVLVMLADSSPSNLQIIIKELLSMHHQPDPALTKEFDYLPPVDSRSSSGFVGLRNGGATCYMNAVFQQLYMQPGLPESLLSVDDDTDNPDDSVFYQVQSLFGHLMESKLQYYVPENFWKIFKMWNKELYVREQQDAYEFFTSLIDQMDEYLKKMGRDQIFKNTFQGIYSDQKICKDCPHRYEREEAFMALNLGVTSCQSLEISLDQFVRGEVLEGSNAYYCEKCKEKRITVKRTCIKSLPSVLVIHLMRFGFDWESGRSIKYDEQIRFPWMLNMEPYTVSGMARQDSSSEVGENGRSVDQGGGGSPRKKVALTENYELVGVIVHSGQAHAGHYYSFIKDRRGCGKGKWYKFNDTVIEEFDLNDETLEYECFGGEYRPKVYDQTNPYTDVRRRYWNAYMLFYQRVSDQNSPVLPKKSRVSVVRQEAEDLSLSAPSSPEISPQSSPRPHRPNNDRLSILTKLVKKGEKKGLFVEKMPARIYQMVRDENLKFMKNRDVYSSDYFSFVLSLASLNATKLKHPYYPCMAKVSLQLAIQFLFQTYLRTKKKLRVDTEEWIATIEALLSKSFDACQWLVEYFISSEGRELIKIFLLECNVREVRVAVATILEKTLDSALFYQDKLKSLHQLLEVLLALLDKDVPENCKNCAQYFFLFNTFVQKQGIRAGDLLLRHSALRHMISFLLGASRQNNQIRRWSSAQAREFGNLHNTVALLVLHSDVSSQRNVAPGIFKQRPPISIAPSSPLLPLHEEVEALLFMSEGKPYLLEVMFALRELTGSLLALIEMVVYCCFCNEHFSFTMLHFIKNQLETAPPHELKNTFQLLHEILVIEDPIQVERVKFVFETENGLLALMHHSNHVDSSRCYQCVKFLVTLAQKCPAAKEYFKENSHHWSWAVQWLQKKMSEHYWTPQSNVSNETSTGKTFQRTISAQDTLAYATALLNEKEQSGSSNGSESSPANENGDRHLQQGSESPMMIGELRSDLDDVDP
Summary of the method: as §1

USP25 = target: T3, USP25 (UniProt Q9UHP3)
T3 sequence (whole entry): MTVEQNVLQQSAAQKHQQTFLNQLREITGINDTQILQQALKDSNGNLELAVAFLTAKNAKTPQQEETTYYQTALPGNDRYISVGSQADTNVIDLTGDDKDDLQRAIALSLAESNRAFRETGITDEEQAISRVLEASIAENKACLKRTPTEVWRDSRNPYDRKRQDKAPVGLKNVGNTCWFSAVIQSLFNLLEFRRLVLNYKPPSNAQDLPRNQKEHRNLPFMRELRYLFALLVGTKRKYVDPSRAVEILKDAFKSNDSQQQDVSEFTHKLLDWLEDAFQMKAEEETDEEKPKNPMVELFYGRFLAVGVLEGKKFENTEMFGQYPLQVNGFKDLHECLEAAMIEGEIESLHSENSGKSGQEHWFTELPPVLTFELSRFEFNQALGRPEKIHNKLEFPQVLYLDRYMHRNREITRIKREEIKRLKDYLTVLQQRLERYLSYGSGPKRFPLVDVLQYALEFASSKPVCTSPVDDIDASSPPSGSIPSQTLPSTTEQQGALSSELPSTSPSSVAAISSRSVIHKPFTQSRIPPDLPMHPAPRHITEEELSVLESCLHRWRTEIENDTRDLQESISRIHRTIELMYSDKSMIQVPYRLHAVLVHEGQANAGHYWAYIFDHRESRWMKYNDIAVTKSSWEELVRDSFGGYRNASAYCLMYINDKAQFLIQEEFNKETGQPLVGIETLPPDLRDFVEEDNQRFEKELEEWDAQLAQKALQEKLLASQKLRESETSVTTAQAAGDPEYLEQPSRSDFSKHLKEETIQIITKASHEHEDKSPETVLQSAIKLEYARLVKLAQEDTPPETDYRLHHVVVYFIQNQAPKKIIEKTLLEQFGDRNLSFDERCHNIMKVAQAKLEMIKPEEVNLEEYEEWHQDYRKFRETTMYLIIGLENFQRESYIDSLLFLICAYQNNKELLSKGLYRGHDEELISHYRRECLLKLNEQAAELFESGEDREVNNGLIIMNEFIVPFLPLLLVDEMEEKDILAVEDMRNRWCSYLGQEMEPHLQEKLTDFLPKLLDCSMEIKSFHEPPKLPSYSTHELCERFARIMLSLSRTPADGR
Summary of the method: as §1

USP28 = target: T4, USP28 (UniProt Q96RU2)
T4 sequence (whole entry): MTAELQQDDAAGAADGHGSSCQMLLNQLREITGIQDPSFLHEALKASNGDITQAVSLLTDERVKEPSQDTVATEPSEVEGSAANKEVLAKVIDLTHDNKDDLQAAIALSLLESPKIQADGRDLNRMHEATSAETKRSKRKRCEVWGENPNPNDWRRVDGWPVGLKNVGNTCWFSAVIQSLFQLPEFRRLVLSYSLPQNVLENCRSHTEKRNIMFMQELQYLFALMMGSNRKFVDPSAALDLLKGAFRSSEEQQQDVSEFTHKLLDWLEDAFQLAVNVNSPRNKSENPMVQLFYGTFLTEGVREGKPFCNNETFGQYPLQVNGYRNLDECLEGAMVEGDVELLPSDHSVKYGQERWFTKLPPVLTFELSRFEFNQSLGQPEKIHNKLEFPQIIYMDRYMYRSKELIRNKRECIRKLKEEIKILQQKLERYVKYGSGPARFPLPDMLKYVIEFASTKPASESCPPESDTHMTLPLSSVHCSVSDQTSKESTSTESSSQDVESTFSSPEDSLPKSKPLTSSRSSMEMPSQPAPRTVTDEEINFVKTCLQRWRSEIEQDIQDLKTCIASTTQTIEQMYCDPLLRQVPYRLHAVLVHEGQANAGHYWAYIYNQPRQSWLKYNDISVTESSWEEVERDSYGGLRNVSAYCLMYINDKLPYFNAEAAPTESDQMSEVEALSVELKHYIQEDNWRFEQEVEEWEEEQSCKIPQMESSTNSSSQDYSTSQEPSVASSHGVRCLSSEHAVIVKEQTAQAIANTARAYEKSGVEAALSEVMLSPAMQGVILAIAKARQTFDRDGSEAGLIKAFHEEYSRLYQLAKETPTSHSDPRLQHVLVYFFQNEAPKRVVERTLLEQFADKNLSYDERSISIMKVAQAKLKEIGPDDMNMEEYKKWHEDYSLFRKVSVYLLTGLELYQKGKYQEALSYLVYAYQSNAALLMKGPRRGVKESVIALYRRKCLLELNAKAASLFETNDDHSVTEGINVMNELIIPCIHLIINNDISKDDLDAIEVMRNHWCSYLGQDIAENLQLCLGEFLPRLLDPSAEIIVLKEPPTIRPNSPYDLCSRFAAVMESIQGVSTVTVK
Summary of the method: as §1

Measured: log2 ratio of Biotin-Ahx-Ub-VS probe labelling

Cc1cccc(NC(=O)[C@@H]2CCCN2C(=O)CCl)n1
inactive: USP19 -0.349 | USP22 -0.038 | USP24 -0.45 | USP25 -0.327 | USP28 -0.61
